In the library only some 27% were active in any assay of this set; here they are far more common.
CYP2C19 inhib – blockers of cytochrome P450 2C19 activity – biochemical, luminescence, ADME assay, primary screen. AID 778, 2007. 96,000 compounds, 21% hits. CYP2C19 Supersomes, luciferin-H EGE luminescence, 30 min. inhibition, % at 5 µM;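 active = CYP2C19 inhibition above a set limit at 5 µM in the primary screen, cut at about 50% in these data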;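 also: plate controls were negative control wells for no effect and 2.5 mM tranylcypromine positive control for full effect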
CYP2C9 inhib – blockers of cytochrome P450 2C9 activity – biochemical, luminescence, ADME assay, primary screen; P11712; CYP2C9 Supersomes, luciferin-H conversion; inhibition, % at 5 µM; 96,000 compounds, 20% hits; AID 777, 2007;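 active = blocking of liver enzyme CYP2C9 beyond about 50% at 5 µM, limit read from the data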
Target sequence (P11712 whole entry, looked up): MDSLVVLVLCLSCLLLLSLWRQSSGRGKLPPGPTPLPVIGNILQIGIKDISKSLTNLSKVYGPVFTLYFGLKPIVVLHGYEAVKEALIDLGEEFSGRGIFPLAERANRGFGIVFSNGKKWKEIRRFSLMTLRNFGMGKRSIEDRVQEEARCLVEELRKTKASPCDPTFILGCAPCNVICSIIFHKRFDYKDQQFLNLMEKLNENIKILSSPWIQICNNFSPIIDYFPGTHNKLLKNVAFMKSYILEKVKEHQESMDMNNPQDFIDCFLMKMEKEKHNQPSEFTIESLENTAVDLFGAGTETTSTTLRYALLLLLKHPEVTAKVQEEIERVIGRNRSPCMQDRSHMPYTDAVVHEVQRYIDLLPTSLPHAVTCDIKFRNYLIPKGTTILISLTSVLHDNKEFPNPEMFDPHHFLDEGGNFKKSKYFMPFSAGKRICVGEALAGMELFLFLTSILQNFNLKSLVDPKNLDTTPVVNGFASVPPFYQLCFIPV
Cav3 T inh – Cav3.2 calcium influx blockers – cell-based, Fluo-4 calcium fluorescence, FDSS, MLSMR library, primary screen. Cav3.2-expressing cells; active compounds read low. 100,000 compounds, 4% hits. B-score at 10 µM;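 active = single-dose well whose peak fluorescence ratio is a statistical outlier from its plate by either plate-standardised score or position-corrected B-score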
CYP2C19 activ – human CYP2C19 activators, primary screen, biochemical, luminescence; Cytochrome P450 2C19 (Homo sapiens), P33261; AID 1025, 2008; activation factor at 5 µM; 96,000 tested, under 10 active; recombinant CYP2C19, luciferin-H EGE luminescence; active compounds read high; 0 = fully inhibited enzyme, 1 = untreated enzyme;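 active = activation factor of at least 2 at 5 µM in the primary screen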;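 also: 0 = wells with 2.5 mM tranylcypromine and 1 = vehicle-only wells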
CYP2C9 activ – human CYP2C9 activators, primary screen, biochemical, luminescence; recombinant CYP2C9, luciferin-H conversion; active compounds read high; factor 1 = untreated enzyme, 0 = blocked; 96,000 compounds, 1.4% hits; AID 1024, 2008; Cytochrome P450 2C9 (Homo sapiens), P11712; activation factor at 5 µM;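 active = activation factor of 2 or more for CYP2C9 at a 5 µM dose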;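 also: 0 = sulfaphenazole-blocked wells and 1 = vehicle-only wells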
Starred values were filed as active, the others as inactive.

Screening CCn1c(SCc2ccc(C)cc2)nnc1C1CCN(S(=O)(=O)c2ccc(OC)cc2)CC1 returned CYP2C19 inhib 32, CYP2C9 inhib -78, Cav3 T inh -4.8*, CYP2C19 activ 0.7 and CYP2C9 activ 1.8.
`CCCCC1CCC(C(=O)Nc2ccc(S(=O)(=O)Nc3nccs3)cc2)CC1` (centres undefined) gave CYP2C19 inhib -8, CYP2C9 inhib 22, Cav3 T inh 0.48, CYP2C19 activ 1.1 and CYP2C9 activ 0.8.
CC(=O)Nc1ccc(-c2nnc(SCc3ccccc3C#N)n2C)cc1 was read as CYP2C19 inhib -16, CYP2C9 inhib 2, Cav3 T inh 0.4, CYP2C19 activ 1.2 and CYP2C9 activ 1.
Screening Cc1cc(C(=O)CSc2nncs2)c(C)n1-c1ccc2c(c1)OCO2 returned CYP2C19 inhib 86*, CYP2C9 inhib 53*, Cav3 T inh -1.4, CYP2C19 activ 0.1 and CYP2C9 activ 0.5.
Screening COc1cccc(S(=O)(=O)Nc2ccc(C(=O)N3CCOCC3)cc2)c1 returned CYP2C19 inhib 20, CYP2C9 inhib 20, Cav3 T inh 0.42, CYP2C19 activ 0.8 and CYP2C9 activ 0.8.
`O=C1c2ccccc2S(=O)(=O)N1CC(O)COc1ccc(Br)cc1` (centres undefined) gave CYP2C19 inhib 100*, CYP2C9 inhib 69*, Cav3 T inh -0.17, CYP2C19 activ 0 and CYP2C9 activ 0.3.
O=C(NC(=S)Nc1ccc2oc(-c3cccnc3)nc2c1)c1cccc(Cl)c1 was read as CYP2C19 inhib 21, CYP2C9 inhib 16, CYP2C19 activ 0.8 and CYP2C9 activ 0.8.
COc1cc2sc(C)nc2c2sccc12 was read as CYP2C19 inhib 40, CYP2C9 inhib 4, Cav3 T inh -0.22, CYP2C19 activ 0.6 and CYP2C9 activ 1.
Cc1oc(-c2ccccc2Cl)nc1CS(=O)CC(=O)NCc1cccs1 (centres undefined) was read as CYP2C19 inhib 71*, CYP2C9 inhib 69*, Cav3 T inh -0.35, CYP2C19 activ 0.3 and CYP2C9 activ 0.3.
For COC(=O)c1sc(N)nc1C(C)(C)C the results were CYP2C19 inhib 37, CYP2C9 inhib 9, Cav3 T inh 0.55, CYP2C19 activ 0.6 and CYP2C9 activ 0.9.
Screening O=C(c1ccc(Cl)c(Cl)c1)N(Cc1ccco1)c1ccc(O)cc1 returned CYP2C19 inhib 99*, CYP2C9 inhib 98*, Cav3 T inh -7.4*, CYP2C19 activ 0 and CYP2C9 activ 0.
CCCCNC(=O)c1onc(CSc2ccc(C(C)C)cc2)c1C(=O)O was read as CYP2C19 inhib 28, CYP2C9 inhib 94*, Cav3 T inh -0.17, CYP2C19 activ 0.7 and CYP2C9 activ 0.1.
`C=CCSc1ncccc1C(=O)NCc1ccccc1` gave CYP2C19 inhib 88*, CYP2C9 inhib 11, Cav3 T inh -0.04, CYP2C19 activ 0.1 and CYP2C9 activ 0.9.
For C=CCn1c(SCC(=O)Nc2ccc(N(C)C)cc2)nnc1-c1cccc(C)c1 the results were CYP2C19 inhib 29, CYP2C9 inhib 37, Cav3 T inh -0.059, CYP2C19 activ 0.7 and CYP2C9 activ 0.6.
Screening Cc1occc1C(=O)N1CCN(Cc2ccccc2)CC1 returned CYP2C19 inhib 90*, CYP2C9 inhib 33, Cav3 T inh 0.18, CYP2C19 activ 0.1 and CYP2C9 activ 0.7.
For CC(C)(C)[C@H]1C=C(C(=O)NC2CC2)O[C@@H](OCCCCO)C1 the results were Cav3 T inh 0.26.
`CSC1=NCCN1C(=O)c1c(F)cccc1F` gave CYP2C19 inhib 11, CYP2C9 inhib 10, Cav3 T inh -0.015, CYP2C19 activ 0.9 and CYP2C9 activ 0.9.
`CCOC(=O)c1c(NC(=O)CSc2nc3cccnc3n2C)sc(C(C)=O)c1C` gave CYP2C19 inhib 27, CYP2C9 inhib 69*, Cav3 T inh -1.4, CYP2C19 activ 0.7 and CYP2C9 activ 0.3.
`c1ccc(-c2oc3ncnc(NCCN4CCOCC4)c3c2-c2ccccc2)cc1` gave CYP2C19 inhib 83*, CYP2C9 inhib 98*, Cav3 T inh -0.1, CYP2C19 activ 0.2 and CYP2C9 activ 0.
For Cc1ccc(S(=O)(=O)N(CCO)Cc2cc3ccc(C)c(C)c3[nH]c2=O)cc1 the results were CYP2C19 inhib 6, CYP2C9 inhib 29, Cav3 T inh 0.38, CYP2C19 activ 0.9 and CYP2C9 activ 0.7.

High-throughput results: PubChem, several laboratories
